Measurements as given in PubChem BioAssay AID1159580 (chemical genetic matrix, 2015).
“And” between values parts separate entries of the source, which are not always exact repeats. Equal values may be shown once. The campaign covered roughly 5,500 compounds. About 2,000 (36%) were called active. Not shown: some 18% with an inconclusive outcome. Rule as the data show it: active = normalized growth mostly below about 0.91 (no sharp cut-off); inconclusive = no clear call, values can overlap the other calls; inactive = mostly above about 0.92. The list shows a part of the results.

Test: chemical genetic growth profiling, strain panel (AID 1159580);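 also: tested at 20 µM; growth read once vehicle control cultures reached saturation at 30 °C; 1 = growth at the plate median or of vehicle wells; lower values mean less growth of the strain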
Conditions: growth OD
[1] = S. cerevisiae deletion strains, locus YAL013W, strain DEP1, active compounds read low
[2] = S. cerevisiae deletion strains, locus YBR229C, strain ROT2, active compounds read low
[3] = S. cerevisiae deletion strains, locus YDL101C, strain DUN1, active compounds read low
[4] = S. cerevisiae deletion strains, locus YDL134C, strain PPH21, active compounds read low
[5] = S. cerevisiae deletion strains, locus YDR150W, strain NUM1, active compounds read low
[6] = S. cerevisiae deletion strains, locus YEL061C, strain CIN8, active compounds read low
[7] = S. cerevisiae deletion strains, locus YGR078C, strain PAC10, active compounds read low
[8] = S. cerevisiae deletion strains, locus YGR229C, strain SMI1, active compounds read low
[9] = S. cerevisiae deletion strains, locus YHR030C, strain SLT2, active compounds read low
[10] = S. cerevisiae deletion strains, locus YHR087W, strain rtc3, active compounds read low
[11] = S. cerevisiae deletion strains, locus YJR043C, strain POL32, active compounds read low
[12] = S. cerevisiae deletion strains, locus YJR075W, strain HOC1, active compounds read low
[13] = S. cerevisiae deletion strains, locus YKL190W, strain CNB1, active compounds read low
[14] = S. cerevisiae deletion strains, locus YLR039C, strain RIC1, active compounds read low
[15] = S. cerevisiae deletion strains, locus YLR058C, strain SHM2 (second series), active compounds read low
[16] = S. cerevisiae deletion strains, locus YLR085C, strain ARP6, active compounds read low
[17] = S. cerevisiae deletion strains, locus YLR262C, strain YPT6, active compounds read low
[18] = S. cerevisiae deletion strains, locus YML094W, strain GIM5, active compounds read low
[19] = S. cerevisiae deletion strains, locus YMR219W, strain ESC1, active compounds read low
[20] = S. cerevisiae deletion strains, locus YMR263W, strain SAP30, active compounds read low
[21] = S. cerevisiae deletion strains, locus YNL128W, strain TEP1, active compounds read low
[22] = S. cerevisiae deletion strains, locus YNL153C, strain GIM3, active compounds read low
[23] = S. cerevisiae deletion strains, locus YNL298W, strain CLA4 (second series), active compounds read low
[24] = S. cerevisiae deletion strains, locus YNL322C, strain KRE1, active compounds read low
[25] = S. cerevisiae deletion strains, locus YNR030W, strain Alg12, active compounds read low
[26] = S. cerevisiae deletion strains, locus YPL055C, strain LGE1, active compounds read low
[27] = S. cerevisiae deletion strains, locus YPL241C, strain CIN2, active compounds read low
[28] = S. cerevisiae deletion strains, locus YPR135W, strain CTF4, active compounds read low
[29] = S. cerevisiae strains, strain wild type, active compounds read low

Measured: normalized growth

Cn1c2c(c3ccccc31)/C(=N\OC(=O)c1ccc(Cl)cc1Cl)CCC2
inactive: [1] 1.01 | [2] 1.03 | [3] 1.02 | [4] 1.02 | [5] 1.04 | [6] 0.957 | [7] 1.03 | [8] 1.02 | [9] 1.07 | [10] 0.986 | S. cerevisiae deletion strains, locus YJL187C, strain SWE1, active compounds read low 1.01 | [11] 1.02 | [12] 1.01 | [13] 1.01 | [14] 1.01 | [15] 1.02 | [16] 0.977 | [17] 1.15 | [18] 1 | [19] 1 | [20] 0.986 | [21] 1.01 | [22] 1.04 | [23] 1.01 | [24] 1.01 | [25] 1.03 | [26] 0.982 | [27] 0.98 | [28] 1.11 | [29] 1.02

O=C(O/N=C1/CCCc2[nH]c3ccccc3c21)c1ccc(Cl)cc1Cl
inactive: S. cerevisiae deletion strains, locus YAR019C, strain CDC15, active compounds read low 0.982 | S. cerevisiae deletion strains, locus YBL105C, strain PKC1, active compounds read low 0.984 | S. cerevisiae deletion strains, locus YBR135W, strain CKS1, active compounds read low 0.974 | S. cerevisiae deletion strains, locus YBR136W, strain MEC1, active compounds read low 0.975 | S. cerevisiae deletion strains, locus YBR160W, strain CDC28, active compounds read low 0.98 | [2] 0.97 | S. cerevisiae deletion strains, locus YCL061C, strain MRC1, active compounds read low 0.923 | S. cerevisiae deletion strains, locus YDL017W, strain CDC7, active compounds read low 0.974 | S. cerevisiae deletion strains, locus YDL028C, strain MPS1, active compounds read low 0.972 | [3] 0.989 and 1 | S. cerevisiae deletion strains, locus YDL108W, strain KIN28, active compounds read low 0.972 | S. cerevisiae deletion strains, locus YDL132W, strain cdc53, active compounds read low 0.976 | [4] 0.968 | S. cerevisiae deletion strains, locus YDL214C, strain PRR2, active compounds read low 0.917 | S. cerevisiae deletion strains, locus YDR052C, strain DBF4, active compounds read low 0.985 | S. cerevisiae deletion strains, locus YDR054C, strain cdc34, active compounds read low 0.984 | [5] 0.943 | S. cerevisiae deletion strains, locus YDR226W, strain ADK1, active compounds read low 0.96 | S. cerevisiae deletion strains, locus YDR477W, strain SNF1, active compounds read low 0.91 | [6] 0.917 | S. cerevisiae deletion strains, locus YER123W, strain YCK3, active compounds read low 0.917 | S. cerevisiae deletion strains, locus YER133W, strain GLC7, active compounds read low 0.91 | S. cerevisiae deletion strains, locus YFL009W, strain cdc4, active compounds read low 0.971 | S. cerevisiae deletion strains, locus YFL029C, strain CAK1, active compounds read low 0.98 | S. cerevisiae deletion strains, locus YFR003C, strain YPI1, active compounds read low 0.973 | S. cerevisiae deletion strains, locus YFR019W, strain FAB1, active compounds read low 0.95 | S. cerevisiae deletion strains, locus YFR028C, strain CDC14, active compounds read low 0.977 | S. cerevisiae deletion strains, locus YGR040W, strain KSS1, active compounds read low 0.908 | S. cerevisiae deletion strains, locus YGR052W, strain FMP48, active compounds read low 0.897 | [7] 0.962 | S. cerevisiae deletion strains, locus YGR092W, strain DBF2, active compounds read low 0.982 | [8] 0.993 | S. cerevisiae deletion strains, locus YHR079C, strain IRE1, active compounds read low 0.988 | S. cerevisiae deletion strains, locus YHR082C, strain KSP1, active compounds read low 0.943 | [10] 0.982 | S. cerevisiae deletion strains, locus YHR205W, strain SCH9, active compounds read low 0.961 | S. cerevisiae deletion strains, locus YIL147C, strain SLN1, active compounds read low 0.976 | S. cerevisiae deletion strains, locus YJL095W, strain BCK1, active compounds read low 0.935 | S. cerevisiae deletion strains, locus YJL128C, strain PBS2, active compounds read low 0.921 | S. cerevisiae deletion strains, locus YJL157C, strain FAR1, active compounds read low 0.906 | S. cerevisiae deletion strains, locus YJR016C, strain ILV3, active compounds read low 0.964 | [11] 0.941 | S. cerevisiae deletion strains, locus YJR066W, strain TOR1 (second series), active compounds read low 0.876 | S. cerevisiae deletion strains, locus YJR066W, strain TOR1, active compounds read low 0.987 | [12] 0.895 | S. cerevisiae deletion strains, locus YKL048C, strain ELM1, active compounds read low 0.963 | S. cerevisiae deletion strains, locus YKL067W, strain YNK1, active compounds read low 0.946 | S. cerevisiae deletion strains, locus YKL101W, strain HSL1, active compounds read low 0.935 | S. cerevisiae deletion strains, locus YKL193C, strain SDS22, active compounds read low 0.969 | S. cerevisiae deletion strains, locus YKL203C, strain TOR2, active compounds read low 0.958 | [15] 0.971 | S. cerevisiae deletion strains, locus YLR133W, strain CKI1, active compounds read low 0.926 | S. cerevisiae deletion strains, locus YLR403W, strain SFP1, active compounds read low 0.931 | S. cerevisiae deletion strains, locus YML070W, strain DAK1, active compounds read low 0.914 | S. cerevisiae deletion strains, locus YMR001C, strain CDC5, active compounds read low 0.977 | S. cerevisiae deletion strains, locus YMR205C, strain PFK2 (second series), active compounds read low 0.935 | [19] 1.01 | S. cerevisiae deletion strains, locus YMR277W, strain FCP1, active compounds read low 0.969 | S. cerevisiae deletion strains, locus YNL006W, strain LST8, active compounds read low 0.983 | S. cerevisiae deletion strains, locus YNL020C, strain ARK1, active compounds read low 0.921 | [21] 0.972 | [22] 0.971 | S. cerevisiae deletion strains, locus YNL161W, strain CBK1, active compounds read low 0.971 | S. cerevisiae deletion strains, locus YNL183C, strain NPR1, active compounds read low 1 | S. cerevisiae deletion strains, locus YNL207W, strain RIO2, active compounds read low 0.976 | S. cerevisiae deletion strains, locus YNL222W, strain SSU72, active compounds read low 0.97 | S. cerevisiae deletion strains, locus YNL307C, strain MCK1 (second series), active compounds read low 0.937 | [24] 0.993 | S. cerevisiae deletion strains, locus YOL078W, strain AVO1, active compounds read low 0.971 | S. cerevisiae deletion strains, locus YOL136C, strain PFK27, active compounds read low 0.917 | S. cerevisiae deletion strains, locus YOR061W, strain CKA2, active compounds read low 0.935 | S. cerevisiae deletion strains, locus YOR119C, strain RIO1, active compounds read low 0.97 | S. cerevisiae deletion strains, locus YOR231W, strain MKK1, active compounds read low 0.939 | S. cerevisiae deletion strains, locus YOR329C, strain SCD5, active compounds read low 0.972 | S. cerevisiae deletion strains, locus YPL031C, strain PHO85, active compounds read low 0.9 | S. cerevisiae deletion strains, locus YPL153C, strain RAD53, active compounds read low 0.918 | S. cerevisiae deletion strains, locus YPL204W, strain HRR25, active compounds read low 0.912 | S. cerevisiae deletion strains, locus YPL209C, strain IPL1, active compounds read low 0.977 | S. cerevisiae deletion strains, locus YPL256C, strain CLN2, active compounds read low 0.882 | S. cerevisiae deletion strains, locus YPR025C, strain CCL1, active compounds read low 0.979 | S. cerevisiae deletion strains, locus YPR106W, strain ISR1, active compounds read low 0.979 | S. cerevisiae deletion strains, locus YPR111W, strain DBF20, active compounds read low 0.972 | [28] 0.681 | S. cerevisiae deletion strains, strain NNK1, active compounds read low 0.975 | S. cerevisiae deletion strains, strain TSCII, active compounds read low 0.972
active: [1] 0.906 | [9] 0.426 and 0.762 | [13] 0.807 | [14] 0.708 | [16] 0.55 | S. cerevisiae deletion strains, locus YLR113W, strain HOG1, active compounds read low 0.806 | [17] 0.776 | [18] 0.822 | [20] 0.893 | S. cerevisiae deletion strains, locus YMR307W, strain GAS1, active compounds read low 0.461 | [23] 0.796 | [25] 0.754 | [26] 0.733 | [27] 0.843 | [29] 0.874
